Data on 26 compounds can be found in PubChem BioAssay.

Records with an inconclusive call do not appear. The source made the active and inactive calls. Unless noted, cut-off not given; nearly all actives show AC50 up to about 26 µM.

By viability is commonly meant a read-out of living cells in per cent, often relative to untreated cells. Usually remaining activity stands for the signal under treatment as a percentage of the control signal. As usually defined, the AC50 is the concentration giving half of the maximal activity seen. As usually defined, the IC50 is the concentration at which inhibition is half-maximal.

Assay [1] can be described thus: growth inhibition of DIPG glioma cells, dose response, cell-based, SU-DIPG-XVII, MIPE5.0, CellTiter-Glo, qHTS (AID 1347060).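 On AC50: cells exposed to compound for 48 hours before viability readout.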 Conditions: SU-DIPG-XVII viability, CellTiter-Glo ATP luminescence. For orientation: Cellular ATP, detected with luciferase, serves as a proxy for viable cell number.
The nature of assay [2]: liver-stage malaria parasite growth inhibition, primary screen, cell-based, HepG2, luciferase luminescence, HepG2 viability (AID 624349; in the data active means parasite load remaining mostly below about 12%, no sharp cut-off; inactive means mostly above about 10%;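 further: 100% = mean of DMSO negative control wells on the same plate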). Conditions: P. berghei liver stage in HepG2, luciferase luminescence, concentration not given here; parasite load remaining: stronger effect = lower value; viability: measured here: HepG2 viability without parasites.
Assay [3] concerns Aerobactin synthetase IucA (Klebsiella pneumoniae). Kind of assay: IucA aerobactin synthetase inhibitors, biochemical, Tocris library, absorbance (AID 1345561; call rule not given here;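 further: 100% = enzyme without compound and 0% = no enzyme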). Conditions: purified IucA enzyme assay, absorbance (OD) read-out; stronger effect = lower value;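 tested at 8 µM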.
The nature of assay [4]: sensitizers of A549 cells to miR-34 induction, primary screen, imaging, A549 dox-inducible miR-34, nuclei and caspase counts (AID 1347080;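 active means compounds whose cell count with miR-34 switched on is under 0.7 times the count with it off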). Conditions: A549 miR-34 inducible, Hoechst nuclei count, 48 h.
The nature of assay [5]: viability rescue of complex I mutant cybrids, primary screen, cell-based, galactose medium, ATP luminescence (AID 1645843;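 active means z-score of at least 1.8 in each of two replicates, scored against plate mean and spread of sample wells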;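 further: positive z means more ATP and so rescue of galactose-driven cybrid death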). Conditions: complex I mutant cybrid cells, 72 h, stronger effect = higher value.
Assay [6] is described as follows: growth inhibition of DIPG glioma cells, dose response, cell-based, SU-DIPG-XIII, MIPE4.0, CellTiter-Glo, qHTS (AID 1347061; cut-off not given, nearly all actives have AC50 up to about 37 µM;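 further: cells exposed to compound for 48 hours before readout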). Conditions: SU-DIPG-XIII viability, CellTiter-Glo ATP luminescence.
Assay [7] in a line: growth inhibition of DIPG glioma cells, dose response, cell-based, JHH-DIPG-1, MIPE4.0, CellTiter-Glo, qHTS (AID 1347062; cut-off not given, nearly all actives have AC50 up to about 27 µM;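 on AC50: cells exposed to compound for two days before readout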). Conditions: JHH-DIPG-1 viability, CellTiter-Glo ATP luminescence.
Assay [8] in a line: growth inhibition of DIPG glioma cells, dose response, cell-based, SU-DIPG-IV, MIPE4.0, CellTiter-Glo, qHTS (AID 1347063; cut-off not given, nearly all actives have AC50 up to about 30 µM;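 further: compound exposure lasted 48 hours before the viability readout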). Conditions: SU-DIPG-IV viability, CellTiter-Glo ATP luminescence.
The nature of assay [9]: growth inhibition of DIPG glioma cells, dose response, cell-based, SU-DIPG-XIII, MIPE5.0, CellTiter-Glo, qHTS (AID 1347064; cut-off not given, nearly all actives have AC50 up to about 23 µM;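 on AC50: cells exposed to compound for 48 hours before the viability read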). Conditions: SU-DIPG-XIII viability, CellTiter-Glo ATP luminescence.
Assay [10] can be described thus: viability loss in pontine glioma line – cell-based, SU-DIPG-XXV, MIPE5.0, CellTiter-Glo, qHTS, dose response (AID 1347065).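 Further: cells exposed to compound for 48 hours before ATP readout.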 Conditions: CellTiter-Glo ATP luminescence.
The nature of assay [11]: SU-DIPG-VI glioma cell viability, MIPE4.0 library, CellTiter-Glo luminescence, qHTS (AID 1347066; cut-off not given, nearly all actives have AC50 up to about 30 µM;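 further: cells exposed to compound for 48 hours before readout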). Conditions: CellTiter-Glo ATP luminescence.
The nature of assay [12]: JHH-DIPG-1 glioma cell viability, MIPE5.0 library, CellTiter-Glo luminescence, qHTS (AID 1347067).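 Further: cells exposed to compound for 48 hours before readout.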 Conditions: JHH-DIPG-1 glioma viability, CellTiter-Glo ATP luminescence.
Assay [13] can be described thus: SU-DIPG-XXV glioma cell viability, MIPE5.0 library, qHTS (AID 1347068; cut-off not given, nearly all actives have IC50 up to about 30 µM;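 on IC50: cells exposed to compound for 48 hours before viability readout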). In general terms: qHTS replaces the single test concentration by a dilution series.
[14] abbreviates: stronger effect = lower value, cell number ratio, induced over uninduced.
Where [15] appears, read: measured here: relative caspase fold change +Dox/-Dox.
Setting [16] is: measured here: total cells with miR-34 induction, stronger effect = lower value.
Where [17] appears, read: measured here: total cells without miR-34 induction.

For the compound `NS(=O)(=O)c1ccc(NC(=S)N2CCN(C/C=C/c3ccccc3)CC2)cc1`, the outcome in [1] was inactive.

Take `Cc1ccc(NC2=CC(=O)c3sc(C)nc3C2=O)cc1`: the parasite load remaining in assay [2] is 21% (inactive). The viability in assay [2] worked out at 105%. The remaining activity in [3] is 117% (inactive). Besides, the fold change was 0.814 (inactive) in assay [4] (setting [14]) and 0.845 in assay [4] (setting [15]). Also, the figures for the cell count in assay [4] (setting [16]) and in assay [4] (setting [17]) were 1060 and 1300, respectively. In addition, the z-score in assay [5] was -0.705 (inactive).

As for `CC1=C(CO)C(=O)O[C@@H]([C@@H](C)[C@H]2CC[C@H]3[C@@H]4C[C@H]5O[C@]56[C@@H](O)C=CC(=O)[C@]6(C)[C@H]4CC[C@]23C)C1`, the AC50 is 1.48 µM (active) in [1]; 1.87 µM (active) in assay [6]; 1.18 µM (active) in assay [7]; 0.332 µM (active) in assay [8]; 1.05 µM (active) in [9]; 1.48 µM (active) in assay [10]. Besides, the AC50 in assay [11] was 0.743 µM (active); in assay [12] it was 1.32 µM (active). Also, the IC50 in [13] was 2.35 µM (active).

`C=CCNc1c(O)cc2c(O)c1C[C@@H](C)C[C@H](OC)[C@H](O)[C@@H](C)/C=C(/C)[C@H](OC(N)=O)[C@@H](OC)/C=C\C=C(\C)C(=O)N2`: the AC50 was 0.525 µM (active) in [1]; 1.05 µM (active) in [6]; 0.332 µM (active) in assay [7]; 0.148 µM (active) in assay [8]; 1.66 µM (active) in assay [9]; 3.72 µM (active) in assay [10]. The AC50 in assay [11] is 14.8 µM (active); in [12], 0.468 µM (active).

Turning to `COc1cc2c(Oc3ccc(-c4cnc(Nc5ccc(F)cc5)n(C)c4=O)cc3F)ccnc2cc1OCCCN1CCOCC1`, the AC50 in assay [1] was 3.32 µM (active); in [6], 14.8 µM (active); in [7], 18.7 µM (active); in assay [8], 16.6 µM (active); in assay [9], 3.72 µM (active); in assay [10], 2.09 µM (active). Besides, the figures for the AC50 in assay [11] and in assay [12] were 9.35 µM (active) and 9.34 µM (active), respectively. For the same compound, the IC50 in assay [13] is 6.61 µM (active).

As for `CCCCC(=O)OCC(=O)[C@]1(O)Cc2c(O)c3c(c(O)c2[C@@H](O[C@H]2C[C@H](NC(=O)C(F)(F)F)[C@H](O)[C@H](C)O2)C1)C(=O)c1c(OC)cccc1C3=O`, in assay [1], the AC50 was 1.66 µM (active).

For the compound `O=C(NC1CC1)c1cccc(-c2ccc3c(NC(=O)C4CC4)n[nH]c3c2)c1`, the AC50 in [1] is 10.5 µM (active); in [6], 4.69 µM (active); in assay [7] it was 9.35 µM (active); in assay [8], 11.8 µM (active); in [9] it was 8.33 µM (active).

`O=c1c(-c2ccc(O)cc2)coc2cc(O[C@@H]3O[C@H](CO)[C@@H](O)[C@H](O)[C@H]3O)ccc12`: the compound was classed as inactive in assay [1], in assay [6], in [7], in assay [8], in [9] and in assay [10]. The result in assay [11], in [12] and in assay [13] was inactive.

With `COC(=O)C1=C(C)NC(c2ncc(F)cc2F)=N[C@H]1c1ccc(F)cc1Cl`, in [1], the AC50 was 23.5 µM (active).

`COc1cc(C)c(Sc2cnc(NC(=O)c3ccc(CNC(C)C(C)(C)C)cc3)s2)cc1C(=O)N1CCN(C(C)=O)CC1` (stereo unspecified): the AC50 in assay [1] was 10.5 µM (active); in assay [6], 16.6 µM (active); in [7] it was 20.9 µM (active); in assay [8] it was 7.43 µM (active); in [9], 6.61 µM (active); in assay [10], 4.17 µM (active). Further, the half-maximal activity concentration (AC50) in [11] was 18.7 µM (active).

Take `CC(C)S(=O)(=O)c1ccc2nccc(Nc3ccc4scnc4c3)c2c1`: the half-maximal activity concentration (AC50) in assay [1] is 16.6 µM (active).

For `OC[C@H]1O[C@@H](n2cnc3c2NC=NC[C@H]3O)C[C@@H]1O`, the outcome in assay [1], in [6], in [7], in assay [8], in assay [9] and in assay [10] was inactive. For the same compound, the outcome in [11], in assay [12] and in [13] was inactive.

`COc1ccc2c(OCc3nnc4ccc(-c5ccccc5)nn34)ccnc2c1`: the call in assay [1], in assay [6], in assay [7], in [8], in [9] and in [10] was inactive. The outcome in assay [11], in assay [12] and in assay [13] was inactive.

For the compound `COc1ccc(Nc2cc(-c3cnc(N)nc3)nc(N3CCOCC3)n2)cn1`, the AC50 in assay [1] was 2.95 µM (active); in assay [6], 18.7 µM (active); in assay [7], 5.9 µM (active); in [8], 4.69 µM (active); in assay [9], 1.66 µM (active); in assay [10], 1.32 µM (active). Besides, in assay [11], the AC50 was 4.18 µM (active).

On to `CCOC(=O)C12CC1/C(=N\O)c1ccccc1O2` (stereo unspecified), for which the remaining activity in assay [3] was 109% (inactive). The fold change in [4] (setting [14]) was 0.923 (inactive); in assay [4] (setting [15]), 1.17. For the same compound, the figures for the cell count in [4] (setting [16]) and in assay [4] (setting [17]) were 8510 and 9220, respectively. In assay [5], the z-score was -0.07 (inactive).

As for `O=c1cc(N2CCOCC2)nc2c3ccccc3ccn12`, the parasite load remaining in assay [2] was 31.9% (inactive). Moreover, the viability in [2] is 94.8%. Also, in [3], the remaining activity was 126% (inactive). Moreover, the fold change was 0.935 (inactive) in [4] (setting [14]) and 1.52 in assay [4] (setting [15]). Also, the cell count in assay [4] (setting [16]) is 8560; in [4] (setting [17]), 9160. Also, the z-score in assay [5] is 1.56 (inactive).

Consider `NCC(=O)Nc1cncc(-c2nn3c(=O)cc(N4CCNCC4)nc3s2)c1`, for which the compound was classed as inactive in [1].

As to `OCCCNc1cc(-c2ccnc(Nc3cccc(Cl)c3)n2)ccn1`, the AC50 in assay [1] was 0.132 µM (active); in [6], 0.148 µM (active); in assay [7], 0.148 µM (active); in assay [8], 0.0526 µM (active); in [9] it was 0.0833 µM (active); in [10], 0.132 µM (active). The AC50 in [12] is 0.118 µM (active). The call in [11] was inactive. The IC50 in assay [13] was 0.148 µM (active).

On to `CN1CCN(Cc2ccc(NC(=O)Nc3ccc(Oc4cc(NC(=O)C5CC5)ncn4)cc3)cc2C(F)(F)F)CC1`, for which the AC50 in assay [1] is 0.468 µM (active); in [6], 5.9 µM (active); in [7], 0.118 µM (active); in [8], 0.235 µM (active); in assay [9], 0.525 µM (active); in [10], 0.417 µM (active). The figures for the AC50 in assay [11] and in assay [12] were 2.96 µM (active) and 0.372 µM (active), respectively. Also, in assay [13], the IC50 is 0.417 µM (active).

As to `CC(C)C[C@H](CO)Nc1nc(S[C@@H](C)c2ccccc2)nc2nc(N)sc12`, the compound was classed as inactive in assay [1].

As for `CC(C)(C)C[C@H]1N[C@@H](C(=O)NC2CCC(O)CC2)[C@H](c2cccc(Cl)c2F)[C@@]12C(=O)Nc1cc(Cl)ccc12` (stereo partly specified), in assay [1], the AC50 was 23.5 µM (active).

In the case of `COc1cc(C(=O)NC(N)=Nc2ccc(C)c(NC(=O)c3ccc(-c4ccccc4)cc3)c2)cc(OC)c1OC`, the AC50 in assay [1] is 16.6 µM (active).

Turning to `C=CC(=O)N1CCc2ccc(-n3c(=O)ccc4cnc5ccc(-c6cnn(C)c6)cc5c43)cc21`, the AC50 in assay [1] is 0.229 µM (active); in assay [6], 8.33 µM (active); in assay [7] it was 7.43 µM (active); in assay [8] it was 2.35 µM (active); in [9] it was 0.0723 µM (active); in [10], 0.144 µM (active). The values for the AC50 in [11] and in [12] were 3.72 µM (active) and 1.15 µM (active), respectively.

With `CC[C@@]1(O)C(=O)OCc2c1cc1n(c2=O)Cc2c-1nc1cc(F)c(C)c3c1c2[C@@H](N)CC3`, in [1], the AC50 was 0.00235 µM (active).

Regarding `O=C1NC(O)CCN1[C@@H]1O[C@H](CO)[C@@H](O)[C@H]1O` (stereo partly specified), the compound was called inactive in assay [1], in assay [6], in [7], in assay [8], in assay [9] and in assay [10]. Further, the call in [11], in assay [12] and in assay [13] was inactive.

Turning to `O=C1NC(=O)c2cc(Nc3ccc(F)cc3)c(Nc3ccc(F)cc3)cc21`, the parasite load remaining in assay [2] is 41.4% (inactive). Also, in assay [2], the viability was determined as 70.7%. In addition, the remaining activity in [3] is 103% (inactive). In addition, the results for the fold change in assay [4] (setting [14]) and in assay [4] (setting [15]) were 1.25 (inactive) and 0.934, respectively. The results for the cell count in assay [4] (setting [16]) and in assay [4] (setting [17]) were 3220 and 2570, respectively. In addition, the z-score in [5] was -0.645 (inactive).
